In the supplement of paper PMC8728848:
The full list was thinned out, with the strongest signals kept by preference.

Legend:
Test in all cases: glycan array binding signal (z-score within array); higher = stronger binding
Details in all cases: glycan notation: IUPAC condensed, linker removed
[1] = target: Neu5Ac(a2-3)Gal(b1-4)GlcNAc6S
Procedure, shortened: (§1)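 Glycan array binding is given as a within-array Z-score, which can be read as non-binding when negative. The arrays, 3228 of them, came from the Consortium for Functional Glycomics database and were retained only where the protein sequence was available. Z-scores were averaged across arrays of the same protein sequence at different concentrations or buffers and across linkers.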

[2] = target: Neu5Ac(a2-6)Gal(b1-4)GlcNAc
Procedure, shortened: as §1

[3] = target: Neu5Ac(a2-6)Gal(b1-4)GlcNAc(b1-2)Man(a1-3)[Man(a1-6)]Man(b1-4)GlcNAc(b1-4)GlcNAc
Procedure, shortened: as §1

[4] = target: Neu5Ac(a2-6)Gal(b1-4)GlcNAc(b1-3)Gal(b1-4)GlcNAc
Procedure, shortened: as §1

[5] = target: Neu5Gc(a2-3)Gal(b1-3)[Fuc(a1-4)]GlcNAc
Procedure, shortened: as §1

Fuc(a1-2)Gal(b1-4)GlcNAc = target: Fuc(a1-2)Gal(b1-4)GlcNAc
Procedure, shortened: as §1

[6] = target: Fuc(a1-2)Gal(b1-4)GlcNAc(b1-3)Gal(b1-4)GlcNAc(b1-3)Gal(b1-4)GlcNAc
Procedure, shortened: as §1

[7] = target: Fuc(a1-2)Gal(b1-4)[Fuc(a1-3)]GlcNAc
Procedure, shortened: as §1

Fuc(a1-2)Gal6S(b1-4)Glc = target: Fuc(a1-2)Gal6S(b1-4)Glc
Procedure, shortened: as §1

[8] = target: Fuc(a1-2)Gal6S(b1-4)GlcNAc
Procedure, shortened: as §1

[9] = target: Fuc(a1-2)[Gal(a1-3)]Gal(b1-4)GlcNAc
Procedure, shortened: as §1

[10] = target: Fuc(a1-2)[GalNAc(a1-3)]Gal(b1-3)GlcNAc(b1-2)Man(a1-3)[Fuc(a1-2)[GalNAc(a1-3)]Gal(b1-3)GlcNAc(b1-2)Man(a1-6)]Man(b1-4)GlcNAc(b1-4)GlcNAc
Procedure, shortened: as §1

[11] = target: Fuc(a1-2)[GalNAc(a1-3)]Gal(b1-4)GlcNAc
Procedure, shortened: as §1

[12] = target: Fuc(a1-3)[Gal(b1-4)]GlcNAc(b1-2)Man(a1-6)[Gal(b1-4)GlcNAc(b1-2)Man(a1-3)]Man(b1-4)GlcNAc(b1-4)GlcNAc
Procedure, shortened: as §1

[13] = target: Gal(a1-3)Gal(b1-3)GlcNAc(b1-2)Man(a1-3)[Gal(a1-3)Gal(b1-3)GlcNAc(b1-2)Man(a1-6)]Man(b1-4)GlcNAc(b1-4)GlcNAc
Procedure, shortened: as §1

[14] = target: Gal(a1-4)Gal(b1-3)GlcNAc(b1-2)Man(a1-3)[Gal(a1-4)Gal(b1-3)GlcNAc(b1-2)Man(a1-6)]Man(b1-4)GlcNAc(b1-4)GlcNAc
Procedure, shortened: as §1

[15] = target: Gal(a1-4)Gal(b1-4)GlcNAc(b1-2)Man(a1-3)[Gal(a1-4)Gal(b1-4)GlcNAc(b1-2)Man(a1-6)]Man(b1-4)GlcNAc(b1-4)GlcNAc
Procedure, shortened: as §1

Gal(b1-3)Gal = target: Gal(b1-3)Gal
Procedure, shortened: as §1

Gal(b1-3)Gal(b1-4)GlcNAc = target: Gal(b1-3)Gal(b1-4)GlcNAc
Procedure, shortened: as §1

[16] = target: Gal(b1-3)GalNAc(a1-3)[Fuc(a1-2)]Gal(b1-4)GlcNAc
Procedure, shortened: as §1

[17] = target: Gal(b1-3)GlcNAc(b1-3)Gal(b1-4)GlcNAc(b1-6)[Gal(b1-3)GlcNAc(b1-3)]Gal(b1-4)Glc
Procedure, shortened: as §1

[18] = target: Gal(b1-4)GlcNAc(a1-6)Gal(b1-4)GlcNAc
Procedure, shortened: as §1

[19] = target: Gal(b1-4)GlcNAc(b1-2)Man(a1-3)[GlcNAc(b1-2)Man(a1-6)]Man(b1-4)GlcNAc(b1-4)GlcNAc
Procedure, shortened: as §1

[20] = target: Gal3S(b1-4)[Fuc(a1-3)]Glc
Procedure, shortened: as §1

[21] = target: GlcNAc(a1-4)Gal(b1-4)GlcNAc(b1-3)Gal(b1-4)Glc
Procedure, shortened: as §1

[22] = target: GlcNAc(b1-2)[GlcNAc(b1-4)]Man(a1-3)[GlcNAc(b1-2)Man(a1-6)]Man(b1-4)GlcNAc(b1-4)GlcNAc
Procedure, shortened: as §1

[23] = target: GlcNAc(b1-3)Gal(b1-4)GlcNAc
Procedure, shortened: as §1

[24] = target: GlcNAc(b1-3)[GlcNAc(b1-4)][GlcNAc(b1-6)]GlcNAc
Procedure, shortened: as §1

[25] = target: Man(a1-2)Man(a1-3)[Man(a1-2)Man(a1-6)]Man
Procedure, shortened: as §1

[26] = target: Man(a1-2)Man(a1-3)[Man(a1-2)Man(a1-6)]Man(a1-6)[Man(a1-2)Man(a1-2)Man(a1-3)]Man
Procedure, shortened: as §1

[27] = target: Neu5Ac(a2-3)Gal(b1-3)GlcNAc(b1-2)Man(a1-3)[Neu5Ac(a2-3)Gal(b1-3)GlcNAc(b1-2)Man(a1-6)]Man(b1-4)GlcNAc(b1-4)GlcNAc
Procedure, shortened: as §1

[28] = target: Neu5Ac(a2-3)Gal(b1-3)GlcNAc(b1-3)Gal(b1-3)GlcNAc
Procedure, shortened: as §1

[29] = target: Neu5Ac(a2-3)Gal(b1-3)GlcNAc(b1-3)Gal(b1-4)GlcNAc
Procedure, shortened: as §1

[30] = target: Neu5Ac(a2-3)Gal(b1-3)[Neu5Ac(a2-3)Gal(b1-4)]GlcNAc
Procedure, shortened: as §1

[31] = target: Neu5Ac(a2-3)Gal(b1-4)GlcNAc(b1-2)Man(a1-3)[GlcNAc(b1-2)Man(b1-4)GlcNAc(b1-2)Man(a1-6)]Man(b1-4)GlcNAc(b1-4)GlcNAc
Procedure, shortened: as §1

[32] = target: Neu5Ac(a2-3)Gal(b1-4)GlcNAc(b1-2)Man(a1-3)[Neu5Ac(a2-6)Gal(b1-4)GlcNAc(b1-2)Man(a1-6)]Man(b1-4)GlcNAc(b1-4)GlcNAc
Procedure, shortened: as §1

[33] = target: Neu5Ac(a2-3)Gal(b1-4)[Fuc(a1-3)]GlcNAc(b1-3)Gal(b1-4)[Fuc(a1-3)]GlcNAc(b1-3)Gal(b1-4)[Fuc(a1-3)]GlcNAc
Procedure, shortened: as §1

Neu5Ac(a2-6)Gal(b1-4)Glc = target: Neu5Ac(a2-6)Gal(b1-4)Glc
Procedure, shortened: as §1

[34] = target: Neu5Ac(a2-6)Gal(b1-4)GlcNAc(b1-3)Gal(b1-4)GlcNAc(b1-3)Gal(b1-4)GlcNAc
Procedure, shortened: as §1

[35] = target: Neu5Ac(a2-6)Gal(b1-4)GlcNAc(b1-3)GalNAc
Procedure, shortened: as §1

[36] = target: Neu5Ac(a2-6)GalNAc(b1-4)GlcNAc
Procedure, shortened: as §1

B1: Tachylectin-2 (Tachypleus tridentatus), TAL2_TACTR (protein)
chain: VGGESMLRGVYQDKFYQGTYPQNKNDNWLARATLIGKGGWSNFKFLFLSPGGELYGVLNDKIYKGTPPTHDNDNWMGRAKKIGNGGWNQFQFLFFDPNGYLYAVSKDKLYKASPPQSDTDNWIARATEIGSGGWSGFKFLFFHPNGYLYAVHGQQFYKALPPVSNQDNWLARATKIGQGGWDTFKFLFFSSVGTLFGVQGGKFYEDYPPSYAHDNWLARAKLIGNGGWDDFRFLFF
glycan array binding signal (z-score) [1]: -0.232 | glycan array binding signal (z-score) [2]: -0.176 | glycan array binding signal (z-score) [3]: -0.295 | glycan array binding signal (z-score) [4]: -0.249 | glycan array binding signal (z-score) [5]: -0.316

B2: Mincle (Homo sapiens), Q9ULY5 (protein)
chain: MNSSKSSETQCTERGCFSSQMFLWTVAGIPILFLSACFITRCVVTFRIFQTCDEKKFQLPENFTELSCYNYGSGSVKNCCPLNWEYFQSSCYFFSTDTISWALSLKNCSAMGAHLVVINSQEEQEFLSYKKPKMREFFIGLSDQVVEGQWQWVDGTPLTKSLSFWDVGEPNNIATLEDCATMRDSSNPRQNWNDVTCFLNYFRICEMVGINPLNKGKSL
glycan array binding signal (z-score) (Fuc(a1-2)Gal(b1-4)GlcNAc): -0.329 | glycan array binding signal (z-score) [6]: 0.144 | glycan array binding signal (z-score) [7]: -0.37 | glycan array binding signal (z-score) (Fuc(a1-2)Gal6S(b1-4)Glc): -0.325 | glycan array binding signal (z-score) [8]: -0.106 | glycan array binding signal (z-score) [9]: -0.111 | glycan array binding signal (z-score) [10]: 0.062 | glycan array binding signal (z-score) [11]: -0.289 | glycan array binding signal (z-score) [12]: 5.4 | glycan array binding signal (z-score) [13]: 4.69 | glycan array binding signal (z-score) [14]: 0.054 | glycan array binding signal (z-score) [15]: 3.26 | glycan array binding signal (z-score) (Gal(b1-3)Gal): -0.357 | glycan array binding signal (z-score) (Gal(b1-3)Gal(b1-4)GlcNAc): -0.566 | glycan array binding signal (z-score) [16]: -0.127 | glycan array binding signal (z-score) [17]: 6.4 | glycan array binding signal (z-score) [18]: -0.484 | glycan array binding signal (z-score) [19]: 0.969 | glycan array binding signal (z-score) [20]: -0.146 | glycan array binding signal (z-score) [21]: -0.295 | glycan array binding signal (z-score) [22]: -0.194 | glycan array binding signal (z-score) [23]: -0.245 | glycan array binding signal (z-score) [24]: -0.38 | glycan array binding signal (z-score) [25]: 0.813 | glycan array binding signal (z-score) [26]: 5 | glycan array binding signal (z-score) [27]: -0.71 | glycan array binding signal (z-score) [28]: -0.197 | glycan array binding signal (z-score) [29]: -0.575 | glycan array binding signal (z-score) [30]: -0.483 | glycan array binding signal (z-score) [31]: 3.33 | glycan array binding signal (z-score) [32]: 2.53 | glycan array binding signal (z-score) [33]: -0.324 | glycan array binding signal (z-score) (Neu5Ac(a2-6)Gal(b1-4)Glc): -0.181 | glycan array binding signal (z-score) [34]: -0.394 | glycan array binding signal (z-score) [35]: 0.372 | glycan array binding signal (z-score) [36]: -0.184
